Source: PubChem
TAG inh: triacylglycerol accumulation inhibition; inhibition, % at 12.5 µM; 0.66% of 230,000 active; H9c2 cells, Nile Red lipid (TAG) fluorescence; cells loaded with 200 µM oleic acid; AID 651582;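 active means pattern-corrected inhibition of lipid staining of at least 50% with the nuclear-stain viability signal not falling by more than 50%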;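 further: 0% = DMSO wells and 100% = triacsin C control wells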
beta cell repl: inducers of beta-cell replication in MIN6 cells; proliferation, % at 10 µM; 0.29% of 330,000 active; MIN6 cells proliferation, ATPlite luminescence, 48 h; cells starved in 0.2% serum; 100% = growth in 10% serum;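 active means compounds whose signal lies at least 3.5 SD above the mean of all wells on their plate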;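 further: 0% = DMSO-treated cells in low-serum medium and 100% = 10% serum control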
CHT block: inhibitors of human choline transporter CHT | B-score at 10 µM | 0.86% of 310,000 active | AID 488975 | Q9GZV3 | CHT-expressing cells, membrane potential dye, choline response; stronger effect = lower value;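 active means B-score over 3 SD under the library average, and starting fluorescence ratio not unusually high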;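 further: choline stimulus applied at its EC90 after an EC20 pre-addition; B-score computed on integrated fluorescence ratio after choline addition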
CHT PAM: allosteric activators of human choline transporter CHT. CHT-expressing cells, membrane potential dye, choline EC20; stronger effect = higher value; LV-AA mutant CHT in HEK293 cells. B-score at 10 µM. 0.49% of 310,000 active;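 active means initial fluorescence not abnormally high and integrated response B-score, plate-corrected, over 3 SD above library mean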
H9c2 TAG conf: triacylglycerol accumulation inhibition, confirmation. shares compounds with TAG inh. H9c2 lipid accumulation, Nile Red fluorescence; cells loaded with 200 µM oleic acid. inhibition, % at 12.5 µM. 71% of 990 active. AID 651629;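 active means mean inhibition across replicates of 40% or more; inactive means mean inhibition below 40%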;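 further: plate controls were DMSO only wells for no effect and Triacsin C treated wells for full effect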
An asterisk follows results filed as active; i = inactive; nt = no result given. Most compounds without a hit are left out; they make up all but 1.7% or so of the library.

SMILES | TAG inh | beta cell repl | CHT block | CHT PAM | H9c2 TAG conf
CC(=O)c1ccc(NC(=S)Nc2ccc3[nH]c(=O)[nH]c3c2)cc1 | -4 | -1 | i | i | nt
CCC(=NCCc1c(C)[nH]c2ccc(OC(F)(F)F)cc12)C1=C(O)CC(c2ccccc2)CC1=O (centres undefined) | 51* | -6 | i | i | 72*
COc1ccc(C[C@H]2CN3C(=NC[C@@H]3Cc3ccc(O)cc3)N2CCNC(=O)c2ccc(C)c(Br)c2)cc1 | 62* | -8 | i | i | 49*
Cc1nc(C(=O)Nc2ccccc2Cl)cc2c1[nH]c1ccccc12 | 75* | -6 | i | i | 55*
CN(Cc1nc(-c2ccncc2)no1)S(=O)(=O)c1ccc(Cl)cc1 | nt | -3 | i | i | nt
CCCCN1CC[C@@H]2C=CC[C@H](C(=O)OC)[C@@H]2C1=O | 10 | nt | nt | nt | nt
